{"source": "PubChem BioAssay (NCATS)", "note": "Inconclusive results are not listed. Calls of active or inactive are those of the source. Calls follow the shape of the dose curve; as a rule, active = well fitted cell-killing curve with a large enough effect; inconclusive = small, poorly fitted or top-dose-only effect, or effect the other way; inactive = no such curve, though single readings can be large or run the other way. Also: nearly all actives have a fitted effect of over 30% in size.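 For viability, % of DMSO in this document: 100% = DMSO only wells and 0% = cell-free media only wells.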 Potency is read from the fitted curve at half-maximal effect.", "data": [{"assay": "Quantitative High-Throughput drug screen in 47 multiple myeloma cell lines against the NCATS MIPE library collection: EJM_DSMZ cell viability assay (AID 1918926;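 as to viability, % of control: 100% = DMSO-only wells and 0% = media-only wells without cells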)", "details": "EJM myeloma cell viability, CellTiter-Glo ATP, 48 h; series mostly up to 45.8 µM; viability, % of control: at the top concentration", "outline": "(§1)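 qHTS of the MIPE 4.0 collection: 500 myeloma cells/well, 48 h drug exposure at 37C in 5% CO2, then CellTiter-Glo for 5 min at room temperature before luminescence reading.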", "values": [{"smiles": "C#CC1(O)CCC2C3CCC4=CC(=O)CCC4(C)C3CCC21C", "note": "(centres undefined)", "viability, % of control": "101% (inactive)"}, {"smiles": "COc1ccc(CC2NCCc3cc(OC)c(OC)cc32)cc1OC", "note": "(centres undefined)", "viability, % of control": "71% (inactive)"}, {"smiles": "C1=C2CCCN[C@H]2[C@@H]2C[C@H]1[C@@H]1CCCCN1C2", "viability, % of control": "92.7% (inactive)"}, {"smiles": "CC(C)[C@]12O[C@@H]1[C@@H]1O[C@]13[C@]1(O[C@H]1C[C@@H]1C4=C(CC[C@@]13C)C(=O)OC4)[C@H]2O", "viability, % of control": "13.5% (inactive)"}, {"smiles": "CC(N[C@H]1C[C@H]1c1ccccc1)c1ccc2c(c1)OCCO2", "note": "(some centres undefined)", "viability, % of control": "99.3% (inactive)"}, {"smiles": "O=c1[nH]c2ccccc2n1C1CCN(Cc2ccc(-c3[nH]c4cc5ncnc5cc4nc3-c3ccccc3)cc2)CC1", "Potency": "20.9 µM (active)"}, {"smiles": "CO[C@H]1CCC(O[C@H]2C[C@H]([C@]3(C)CC[C@]4(C[C@H](O)[C@@H](C)[C@@H]([C@@H](C)C=C(C)C(=O)[C@H](C)C[C@H](C)C(=O)O)O4)O3)O[C@]3(O[C@@H]([C@H]4O[C@@](O)(CO)[C@H](C)C[C@H]4C)C[C@H]3C)[C@H]2C)O[C@H]1C", "note": "(some centres undefined)", "Potency": "3.32 µM (active)"}, {"smiles": "COc1ccc2c(c1)[C@]13CCCCC1C(C2)N(C)CC3", "note": "(some centres undefined)", "viability, % of control": "108% (inactive)"}, {"smiles": "COCC1(CO)C(=O)C2CCN1CC2", "note": "(centres undefined)", "Potency": "20.9 µM (active)"}, {"smiles": "CC(=O)N(C)c1cccc(-c2ccnc3c(C(=O)c4cccs4)cnn23)c1", "viability, % of control": "101% (inactive)"}, {"smiles": "c1ccc2c(CN3CCNCC3)cccc2c1", "viability, % of control": "113% (inactive)"}, {"smiles": "CCOC(=O)c1c(C(C#N)=CN)c2ccc(Cl)c(Cl)c2n1C", "viability, % of control": "92.8% (inactive)"}, {"smiles": "C[C@]12CC[C@H]3[C@@H](CCC4=CC(=O)CC[C@@]43C)[C@H]1CC[C@H]2OC(=O)CCC1CCCC1", "Potency": "16.6 µM (active)"}, {"smiles": "CCOC(=O)Nc1ccc(NCc2ccc(F)cc2)cc1N", "viability, % of control": "109% (inactive)"}, {"smiles": "C[C@]12COC(=O)C[C@@H]1CC[C@@H]1[C@H]2CC[C@@]2(C)[C@H]1CC[C@]2(C)O", "viability, % of control": "103% (inactive)"}, {"smiles": "CC=C(C)C(=O)O[C@H]1C(C)=C2[C@@H]3OC(=O)[C@@](C)(O)[C@@]3(O)[C@@H](OC(=O)CCC)C[C@](C)(OC(C)=O)[C@@H]2[C@@H]1OC(=O)CCCCCCC", "Potency": "0.0372 µM (active)"}, {"smiles": "CCOC(=O)c1cncn1[C@H](C)c1ccccc1", "viability, % of control": "100% (inactive)"}, {"smiles": "COc1cc2cc(c1Cl)N(C)C(=O)C[C@H](OC(=O)C(C)C)[C@]1(C)O[C@H]1[C@H](C)[C@@H]1C[C@@](O)(NC(=O)O1)[C@H](OC)C=CC=C(C)C2", "viability, % of control": "24.4% (inactive)"}, {"smiles": "CN(C)[C@@H]1C(=O)C(C(N)=O)=C(O)[C@@]2(O)C(=O)C3=C(O)c4c(O)cccc4[C@@](C)(O)[C@H]3[C@H](O)[C@@H]12", "viability, % of control": "82.8% (inactive)"}, {"smiles": "CC[C@@H]1[C@@H](C)O[C@@](O)([C@@H](C)[C@H](O)[C@H](C)[C@H]2OC(=O)C=CC=C[C@@H](C)[C@@H]([C@@H](C)[C@@H](O)[C@H](C)[C@@]3(O)C[C@H](O[C@H]4C[C@H](O)[C@H](O)[C@H](C)O4)[C@H](CC)[C@@H](C)O3)OC(=O)C=CC=C[C@@H]2C)C[C@H]1O[C@H]1C[C@H](O)[C@H](O)[C@H](C)O1", "Potency": "0.833 µM (active)"}, {"smiles": "CC(C)[C@H]1C(=O)N[C@H](CO)Cc2c[nH]c3cccc(c23)N1C", "viability, % of control": "106% (inactive)"}, {"smiles": "C[C@@H]1CC[C@@]2(OC1)O[C@H]1C[C@H]3[C@@H]4CC=C5C[C@@H](O[C@@H]6O[C@H](CO)[C@@H](O[C@@H]7O[C@@H](C)[C@H](O)[C@@H](O)[C@@H]7O)[C@H](O)[C@@H]6O[C@@H]6O[C@@H](C)[C@H](O)[C@@H](O)[C@@H]6O)CC[C@]5(C)[C@@H]4CC[C@]3(C)[C@@H]1[C@H]2C", "Potency": "2.64 µM (active)"}, {"smiles": "CC(C)(C)c1cc(C=C(C#N)C#N)cc(Br)c1O", "Potency": "23.5 µM (active)"}]}, {"assay": "Quantitative High-Throughput drug screen in 47 multiple myeloma cell lines against the NCATS MIPE library collection: AMO1_DSMZ cell viability assay (AID 1918927)", "details": "AMO1 myeloma cells viability, CellTiter-Glo ATP luminescence, 48 h; series mostly up to 45.8 µM; viability, % of DMSO: at the top concentration", "outline": "as §1", "values": [{"smiles": "C#CC1(O)CCC2C3CCC4=CC(=O)CCC4(C)C3CCC21C", "note": "(centres undefined)", "viability, % of DMSO": "88.4% (inactive)"}, {"smiles": "CC(C)(O)C(=O)Nc1ccc([N+](=O)[O-])c(C(F)(F)F)c1", "Potency": "11.8 µM (active)"}, {"smiles": "C1=C2CCCN[C@H]2[C@@H]2C[C@H]1[C@@H]1CCCCN1C2", "viability, % of DMSO": "117% (inactive)"}, {"smiles": "CC(C)[C@]12O[C@@H]1[C@@H]1O[C@]13[C@]1(O[C@H]1C[C@@H]1C4=C(CC[C@@]13C)C(=O)OC4)[C@H]2O", "viability, % of DMSO": "1.77% (inactive)"}, {"smiles": "c1cc2c(cc1[C@H]1OC[C@H]3[C@H]1CO[C@H]3c1ccc3c(c1)OCO3)OCO2", "viability, % of DMSO": "80.3% (inactive)"}, {"smiles": "N=c1c2c(-c3ccccc3)c(-c3ccccc3)n(Cc3ccccc3)c2ncn1C1CCC(O)CC1", "note": "(centres undefined)", "Potency": "0.526 µM (active)"}, {"smiles": "CC(N[C@H]1C[C@H]1c1ccccc1)c1ccc2c(c1)OCCO2", "note": "(some centres undefined)", "viability, % of DMSO": "101% (inactive)"}, {"smiles": "O=C(N[C@@H](COc1ccc2[nH]c(=O)[nH]c2c1)c1ccccc1)c1cccn(Cc2ccc(F)c(F)c2)c1=O", "Potency": "18.7 µM (active)"}, {"smiles": "Cc1c(N)nc([C@H](CC(N)=O)NC[C@@H](N)C(N)=O)nc1C(=O)N[C@H](C(=O)N[C@@H](C)[C@H](O)[C@@H](C)C(=O)N[C@@H](C(=O)NCCc1nc(-c2nc(C(=O)NCCC[S+](C)C)cs2)cs1)[C@@H](C)O)C(O[C@H]1O[C@H](CO)[C@H](O)[C@@H](O)[C@@H]1O[C@H]1O[C@H](CO)[C@@H](O)[C@H](OC(N)=O)[C@H]1O)c1cnc[nH]1", "note": "(some centres undefined)", "Potency": "0.296 µM (active)"}, {"smiles": "COc1ccc2c(c1)[C@]13CCCCC1C(C2)N(C)CC3", "note": "(some centres undefined)", "viability, % of DMSO": "94% (inactive)"}, {"smiles": "c1ccc2c(CN3CCNCC3)cccc2c1", "viability, % of DMSO": "106% (inactive)"}, {"smiles": "CCOC(=O)c1c(C(C#N)=CN)c2ccc(Cl)c(Cl)c2n1C", "viability, % of DMSO": "100% (inactive)"}, {"smiles": "COc1ccc(C(=O)c2c(C)n(CCN3CCOCC3)c3cc(I)ccc23)cc1", "Potency": "11.8 µM (active)"}, {"smiles": "CCOC(=O)Nc1ccc(NCc2ccc(F)cc2)cc1N", "viability, % of DMSO": "117% (inactive)"}, {"smiles": "COC[C@H]1OC(=O)c2coc3c2[C@@]1(C)C1=C(C3=O)[C@@H]2CC[C@H](O)[C@@]2(C)C[C@@H]1OC(C)=O", "Potency": "5.26 µM (active)"}, {"smiles": "CCOC(=O)c1cncn1[C@H](C)c1ccccc1", "viability, % of DMSO": "96.9% (inactive)"}, {"smiles": "COc1cc2cc(c1Cl)N(C)C(=O)C[C@H](OC(=O)C(C)C)[C@]1(C)O[C@H]1[C@H](C)[C@@H]1C[C@@](O)(NC(=O)O1)[C@H](OC)C=CC=C(C)C2", "viability, % of DMSO": "9.87% (inactive)"}, {"smiles": "CC[C@@H]1[C@@H](C)O[C@@](O)([C@@H](C)[C@H](O)[C@H](C)[C@H]2OC(=O)C=CC=C[C@@H](C)[C@@H]([C@@H](C)[C@@H](O)[C@H](C)[C@@]3(O)C[C@H](O[C@H]4C[C@H](O)[C@H](O)[C@H](C)O4)[C@H](CC)[C@@H](C)O3)OC(=O)C=CC=C[C@@H]2C)C[C@H]1O[C@H]1C[C@H](O)[C@H](O)[C@H](C)O1", "Potency": "0.332 µM (active)"}, {"smiles": "CC(C)[C@H]1C(=O)N[C@H](CO)Cc2c[nH]c3cccc(c23)N1C", "viability, % of DMSO": "103% (inactive)"}, {"smiles": "C[C@@H]1CC[C@@]2(OC1)O[C@H]1C[C@H]3[C@@H]4CC=C5C[C@@H](O[C@@H]6O[C@H](CO)[C@@H](O[C@@H]7O[C@@H](C)[C@H](O)[C@@H](O)[C@@H]7O)[C@H](O)[C@@H]6O[C@@H]6O[C@@H](C)[C@H](O)[C@@H](O)[C@@H]6O)CC[C@]5(C)[C@@H]4CC[C@]3(C)[C@@H]1[C@H]2C", "Potency": "2.64 µM (active)"}, {"smiles": "CC(C)(C)c1cc(C=C(C#N)C#N)cc(Br)c1O", "Potency": "26.4 µM (active)"}]}]}
